# Inconclusive results are not listed. Active and inactive are the calls of the source. Calls come from the whole dose curve; as a rule, active = well fitted inhibition curve with a large enough effect; inconclusive = small, poorly fitted or top-dose-only effect; inactive = flat fitted curve, though single readings scatter.
# Tested on: HaCat
# Test: Cytotoxic Profiling of Annotated Libraries Using Quantitative High-Throughput Screening (AID 1296008); note: nearly all actives have a fitted effect of over 60% in size
# Settings: Five cell lines viability, CellTiter-Glo ATP luminescence, 48-72 h
# Method in brief: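 Cytotoxicity was measured as CellTiter-Glo ATP luminescence, read after 10 min at room temperature. Compound treatment of the cells lasted 48 or 72 hr at 37 degrees Celsius in a qHTS format.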
row,SMILES,outcome
1,CC(=O)Nc1ccccc1,inactive
2,O=C(/C=C/c1ccccc1)OCc1ccccc1,inactive
3,c1ccc2[nH]ccc2c1,inactive
4,NC(N)=NS(=O)(=O)c1ccc(N)cc1,inactive
5,Cc1ccc(S(=O)(=O)NC(=O)NC2CCCCC2)cc1,inactive
6,C[C@H]1COc2c(C3(N)CC3)c(F)cc3c(=O)c(C(=O)O)cn1c23,inactive
7,Cc1c(NC(C)C)c(=O)n(-c2ccccc2)n1C,inactive
8,CCCCCC(N)=O,inactive
9,Cn1c(=O)c2c(ncn2CCO)n(C)c1=O,inactive
10,CC(C)c1cc2c(cc1S(=O)(=O)O)[C@@]1(C)CCC[C@@](C)(C(=O)O)[C@@H]1CC2,inactive
11,O=C(NCCCN1CCOCC1)c1ccc(Cl)cc1,inactive
12,COc1ccccc1OC(=O)Oc1ccccc1OC,inactive
13,OCc1ccc(Cl)cc1Cl,inactive
14,CC(=O)Nc1cccc(O)c1,inactive
15,FC(F)(F)C(Cl)Br (stereo not drawn),inactive
16,Cc1c(N(C)C)c(=O)n(-c2ccccc2)n1C,inactive
17,COC(=O)c1cccnc1,inactive
18,CCN(CC)CC1CCCCN1CC(=O)N1c2ccccc2C(=O)Nc2cccnc21 (stereo not drawn),inactive
19,Cc1cccc(Nc2ccccc2C(=O)O)c1C,inactive

row,SMILES,outcome
1,COc1ccccc1Oc1c(NS(=O)(=O)c2ccc(C(C)(C)C)cc2)nc(-c2ncccn2)nc1OCCO,inactive
2,CCc1nnc(NS(=O)(=O)c2ccc(N)cc2)s1,inactive
3,Cc1c(C(=O)NCCO)[n+](=O)c2ccccc2n1[O-],inactive
4,O=C1c2cccc(O)c2C(=O)c2c(O)cccc21,inactive
5,CCCCCCCC(=O)OCC(COC(=O)CCCCCCC)OC(=O)CCCCCCC,inactive
6,O=C1C(c2[nH]c3ccccc3c2O)=Nc2ccccc21,inactive
7,NNC(=O)CP(=O)(c1ccccc1)c1ccccc1,inactive
8,Nc1ncnc2c1ncn2[C@@H]1O[C@H](COP(=O)(O)O)[C@@H](O)[C@H]1O,inactive
9,CC1CCc2cc(F)cc3c(=O)c(C(=O)O)cn1c23 (stereo not drawn),inactive
10,O=C(O)c1cc(=O)c2ccccc2o1,inactive
11,C=CCSCC1Nc2cc(Cl)c(S(N)(=O)=O)cc2S(=O)(=O)N1 (stereo not drawn),inactive
12,O=C(O)Cc1ccc(CCNS(=O)(=O)c2ccc(Cl)cc2)cc1,inactive
13,CC[N+](CC)(CC(=O)Nc1c(C)cccc1C)Cc1ccccc1,inactive
14,O=c1[nH]c(=O)c2ccccc2o1,inactive
15,O=C(O)c1ccccc1OP(=O)(O)O,inactive
16,O=S1(=O)OC(c2ccc(O)cc2)(c2ccc(O)cc2)c2ccccc21,inactive
17,COc1ccc(C(=O)N2CCN(CC(=O)N3CCOCC3)CC2)cc1,inactive
18,OCC(O)CS (stereo not drawn),inactive
19,CN1CCN(C(=O)C2CCCCC2)CC1,inactive

# From PubChem BioAssay (NCATS)
